Screening data (PubChem BioAssay)
Only some compounds are listed: those with a hit (about 3.8% of all), similar ones and a draw of the others.
PLK1 PBD inh: qHTS for Inhibitors of PLK1-PDB (polo-like kinase 1 - polo-box domain): Primary Screen | Serine/threonine-protein kinase PLK1 (Homo sapiens), P53350 | Plk1 PBD binding of FITC phosphopeptide, fluorescence polarization | Potency, µM, for the others: max response, negative = inhibition, usual class: inhibitors | 360,000 tested, 2.8% active; further: potency means the concentration at half of the fitted maximal effect; series mostly up to about 57 µM; on the % scale 0 is the no-effect control and ±100 the full control effect; nearly all actives have a fitted effect of over 65% in size
MBNL1 CUG block: qHTS Assay for Inhibitors of MBNL1-poly(CUG) RNA binding | Potency, µM (series often up to 57.5 µM), for inactives: at the top dose activity change, negative = inhibition, most hits filed as inhibitors | Muscleblind-like protein 1 (Homo sapiens), Q9NR56 | TR-FRET MBNL1-His/biotin-(CUG)12 binding, 665/545 ratio | AID 2675, 2010 | 280,000 tested, 0.036% active; active means well fitted inhibition curve with a large enough effect in the signal ratio, with a control signal flat, not every such curve was filed as active; inconclusive means small, poorly fitted or top-dose-only effect, or effect the other way, or a change in a side signal; inactive means no such curve, though single readings can be large or run the other way; the % refers to the signal ratio; further: potency means the concentration at half of the fitted maximal effect; on the % scale 0 is the no-effect control and ±100 the full control effect
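Compounds (final 92 nM to 58 uM) are added to His-tagged MBNL1 and biotin-(CUG)12, then terbium anti-His antibody and streptavidin-XL665 (5 nM final). After 60 min at room temperature, the 665/545 nm ratio is read.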
KCNH2 3.1 inh: qHTS for Inhibitors of KCHN2 3.1: Mutant qHTS | Potassium voltage-gated channel subfamily H member 2, brain isoform KCNH2 3.1 (human) | U2OS KCNH2 3.1, thallium flux FluxOr; hits give low values | activity change, % (tested at about 1.8 µM) | 340,000 tested, 0.95% active | AID 720553, 2013;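 active means maximum activity change below -70%; inconclusive means maximum activity change from -70% to -50%; inactive means maximum activity change above -50%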;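 further: thallium influx rate constant from kinetic fluorescence after stimulation buffer; on the % scale 0 is the no-effect control and ±100 the full control effect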
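Normalized rate constant (relative to positive and negative DMSO controls) derived from a 2 min kinetic fluorescence read after stimulation; U2OS cells expressing the 3.1 isoform via virus at 1.77 x 10^8 /mL.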
VDR inh: Inhibitors of the vitamin D receptor (VDR): qHTS. Vitamin D3 receptor (Homo sapiens), P11473. VDR-SRC2-3 peptide fluorescence polarization, 2 h. Potency, µM, for inactives: max response, negative = inhibition, usual class: inhibitors. 400,000 tested, 0.93% active; further: potency means the concentration at half of the fitted maximal effect; on the % scale 0 is the no-effect control and ±100 the full control effect
Target sequence (P11473 whole entry, looked up): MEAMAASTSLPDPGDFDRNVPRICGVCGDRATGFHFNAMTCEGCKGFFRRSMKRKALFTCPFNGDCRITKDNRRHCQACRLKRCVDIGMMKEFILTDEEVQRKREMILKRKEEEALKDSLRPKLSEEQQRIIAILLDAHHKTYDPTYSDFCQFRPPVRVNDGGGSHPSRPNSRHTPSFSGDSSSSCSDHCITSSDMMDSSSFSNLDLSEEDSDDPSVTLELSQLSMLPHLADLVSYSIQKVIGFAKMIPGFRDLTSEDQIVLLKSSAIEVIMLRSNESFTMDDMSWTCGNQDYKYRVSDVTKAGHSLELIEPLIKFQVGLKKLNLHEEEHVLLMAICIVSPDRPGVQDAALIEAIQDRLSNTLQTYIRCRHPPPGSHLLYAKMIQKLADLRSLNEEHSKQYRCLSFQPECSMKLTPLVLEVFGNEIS
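Fluorescence polarization assay measuring small-molecule disruption of VDR binding to the coregulator peptide SRC2-3. Compounds were pin-transferred (23 nl) into the reagent mix and incubated 2 h at room temperature before reading.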
CBFb RUNX1 block: qHTS Assay for Compounds Blocking the Interaction Between CBF-beta and RUNX1 for the Treatment of Acute Myeloid Leukemia | Runt-related transcription factor 1 (Homo sapiens) + Core-binding factor subunit beta … | AlphaScreen CBFb-His/RUNX1-biotin binding, biochemical | Potency, µM (titrated, usually from 59.8 µM), for inactives: top-dose activity, negative = inhibition, most hits filed as inhibitors | 230,000 tested, under 10 active; further: % of control where 0% means no effect
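His-tagged CBF-beta and biotinylated RUNX1 (30 nM each) were premixed 20 min at room temperature, exposed to compound for 15 min, then given nickel-chelate and streptavidin AlphaScreen beads (50 ng each). After 90 min, AlphaScreen signal was read.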
KCNH2 WT inh: qHTS for Inhibitors of KCHN2 3.1: Wildtype qHTS. Voltage-gated inwardly rectifying potassium channel KCNH2 (Homo sapiens), Q12809. U2OS, BacMam KCNH2, thallium flux FluxOr; hits give low values. activity change, % at 1.84 µM. 340,000 tested, 0.37% active. AID 720551, 2013;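 active means maximum activity change below -70%; inconclusive means maximum activity change between -70% and -50%; inactive means maximum activity change above -50%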; further: on the % scale 0 is the no-effect control and ±100 the full control effect
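U2OS cells were transduced with wild-type KCNH2 virus (2.03 x 10^8 / mL) for 4 h at room temperature, then cultured overnight at 37 C. Thallium flux was read with FluxOr dye. Rate constants were normalized to DMSO controls.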
The depositor's hits bear a star; ? = inconclusive; . = no result shown. Unless noted, the call rests on the fitted dose curve; in most records, active means well fitted curve in the direction sought with a large enough effect; inconclusive means small, poorly fitted or top-dose-only effect, or another doubt; inactive means no such curve, though single readings can be large; an effect the other way counts as inactive or inconclusive.

SMILES	PLK1 PBD inh	MBNL1 CUG block	KCNH2 3.1 inh	VDR inh	CBFb RUNX1 block	KCNH2 WT inh
COc1cccc(OC)c1NC(=O)Cn1nc(C)c2ccccc2c1=O	30µM*	-4%	-13	-23%	.	-24
COC(=O)c1ccc(-c2ccc(C(c3c(C)[nH][nH]c3=O)c3c(C)[nH][nH]c3=O)o2)cc1	12µM*	4%	14	35µM*	?	-9
CC(=O)Nc1ccc2sn(-c3ccccc3)c(=O)c2c1	3.4µM*	.	-1	.	.	-10
O=C(Cn1c(=O)n(Cc2ccco2)c(=O)c2ccc(C(=O)NC3CCCC3)cc21)Nc1ccc(F)cc1	.	.	.	11%	.	.
O=c1c2ccccc2nnn1CSc1nnnn1-c1ccc(O)cc1	-5%	11%	-2	-8%	7%	-7
CCOC(=O)c1nnc2c(-c3ccc(Cl)cc3)c(C)nn2c1N	.	.	.	-15%	.	.
CC(=O)N(C)Cc1ccc(C(=O)CCl)cc1	5.3µM*	.	-12	-19%	9%	1
COc1cccc(CNC(=O)CCS(=O)(=O)c2ccc3c(c2)CC(C)N3C(=O)C2CC2)c1 (centres undefined)	21µM*	-4%	-6	-12%	.	0
O=C(CSc1nc(-c2ccco2)nc2cc(=O)[nH]n12)Nc1ccc(F)cc1	.	.	.	-4%	.	.
CCOc1ccc2nc(N(CCN(C)C)C(=O)/C=C/c3cccs3)sc2c1	7%	5%	-7	-21%	.	39
Cc1ccc(C)c(Cn2c3ccccc3c3cnn(CC(=O)NC4CCC(C)CC4)c(=O)c32)c1 (centres undefined)	.	.	.	14%	.	.
Cc1cc(C)cc(N(CC(=O)O)S(=O)(=O)c2c(C)noc2C)c1	-9%	1%	-6	3%	4%	16
CSc1nc(C)c(C(=O)C[n+]2ccccc2C)cc1C#N	15µM*	.	7	-16%	5%	10
O=C(/C=C/c1ccco1)c1cccc([N+](=O)[O-])c1	-20%	.	9	71µM*	.	10
COc1ccc(C(=O)OCC(=O)NC(C)CCc2ccccc2)cc1 (centres undefined)	-2%	1%	3	4%	.	-6
COc1ccc(CCNCc2ccc(OCc3ccccc3)cc2)cc1	-3%	-5%	?	22%	.	7
Cc1ccc(NC(=O)c2nc[nH]c2C(=O)Nc2ccc(C)cc2)cc1	-4%	-7%	10	-1%	2%	-192*
CCN(CC)S(=O)(=O)c1ccc(OCCNS(C)(=O)=O)cc1	3µM*	-2%	6	28µM*	0%	-7
Cc1sc(-n2c(C)ccc2C)c(C#N)c1C	19µM*	4%	-5	79µM*	-3%	5
O=C(NCCOCCn1c(=O)oc2ccccc21)Nc1ccc(F)cc1F	.	.	.	0%	.	.
COc1ccccc1NC(=O)CN1CCN(c2ccc(F)cc2)CC1	24µM*	.	-4	?	.	-8
COc1cccc(-c2nc(CS(=O)(=O)CC(=O)NCCc3ccc(Cl)cc3)c(C)o2)c1	.	.	.	-10%	.	.
ON(Cc1c(F)cccc1Cl)Cc1c(F)cccc1Cl	-7%	-7%	-114*	-22%	6%	1
CCc1ccc(-c2nn(CC(=O)NCc3ccccc3)c3c2cnc2ccc(C)cc23)cc1	.	.	.	9%	.	.
CCCN1CNc2c(c(=O)[nH]c(=S)n2CCc2ccccc2OC)C1	.	.	.	-4%	.	.
SMILES	PLK1 PBD inh	MBNL1 CUG block	KCNH2 3.1 inh	VDR inh	CBFb RUNX1 block	KCNH2 WT inh
COc1ccc(CNCCC(c2ccc(OC)cc2)c2ccccc2OC)cc1 (centres undefined)	-5%	-12%	-72*	-5%	.	-33
O=C(NCCN1CCN(c2ccccc2F)CC1)c1cccn2c(=O)c3ccccc3nc12	1%	6%	-79*	7%	3%	-14
CCOc1ccc(S(=O)(=O)N2CCN(c3ccc(C)cc3C)CC2)c2ccccc12	.	.	.	-19%	.	.
CC(C)=CCSc1nnc([C@@H](NC(=O)OC(C)(C)C)C(C)C)o1	-15%	-4%	5	-16%	6%	11
CCCCOc1ccc(C(=O)NCc2nnnn2-c2ccc(C)c(C)c2)cc1	.	.	.	4%	.	.
O=C(COc1cccc(F)c1)Nc1nc(-c2ccccn2)cs1	11µM*	.	8	.	.	0
CC(=O)N1CC(C)Sc2ccc(S(=O)(=O)NCCc3cccc(C)c3)cc21 (centres undefined)	12µM*	5%	-8	?	.	-6
O=C(Cc1cccs1)Nc1ccc(-c2nc3ccccc3[nH]2)cc1	30µM*	138%	5	-1%	4%	-8
Cc1ccc(Nc2nc(Cl)nc(NC3CCCCC3)n2)cc1	-10%	-9%	-93*	-8%	.	1
COc1ccc(CC(=O)N(Cc2nc(-c3ccc(C)cc3)no2)C(C)C)cc1	.	.	.	-12%	.	.
C(=N\N(c1ccccc1)c1ccccc1)/c1ccccn1	-5%	9%	-11	9%	.	2
O=[N+]([O-])c1ccc(NN=Cc2cccc3ccccc23)cc1	1%	.	-21	1%	.	-7
COC(=O)CSC1=C(C#N)C(=O)NC(c2ccccc2)S1 (centres undefined)	?	5%	27	3%	-9%	6
CCCCC(NC(=O)Cc1c(C)c2cc3c4c(oc3cc2oc1=O)CCCC4)C(=O)O (centres undefined)	-22%	7%	-3	-14%	.	-151*
CC(Cc1n[nH]c(=S)o1)c1ccccc1 (centres undefined)	24µM*	-6%	1	-20%	7%	.
CSc1ccc(C(=O)C2CCCN(C(=O)c3nn(C)c(=O)c4ccccc34)C2)cc1 (centres undefined)	24µM*	-1%	0	-11%	0%	-8
CCC(c1nnnn1Cc1ccco1)N(Cc1cc2cc(C)cc(C)c2[nH]c1=O)CC1CCCO1 (centres undefined)	3.4µM*	7%	1	-13%	-10%	-6
C=CC(=O)c1ccc(CCCCCC)cc1	.	.	.	40µM*	-2%	.
CCOC(=O)c1c(NC(=O)C2CCCO2)sc(C(N)=O)c1C (centres undefined)	-19%	.	1	-6%	2%	-2
